Test results: the OligoGym collection

molecular target: KCNMB2; experiment: pooled miR-30 sensor sort-seq; sequence = guide strand; conditions: shRNA
Note: reference of the scale not given here.

Row | Sequence | sensor-assay potency score (higher = more potent)
1 | TAGGATAACACTCTTCTGGTTT | 0.203
2 | TTTTGTTAGGATAACACTCTTC | -0.026
3 | TTAGGATAACACTCTTCTGGTT | -1.15
4 | TAACACTCTTCTGGTTTCCTTC | -0.332
5 | TGTTAGGATAACACTCTTCTGG | -0.415
6 | TTTGTTAGGATAACACTCTTCT | 0.649
7 | TTTATTGTCTCTTCTGTGTGGT | 0.74
8 | TTATTGTCTCTTCTGTGTGGTA | -0.319
9 | TAGGGAACTCATAACAGACTGC | -0.389
10 | TTTTATTGTCTCTTCTGTGTGG | 0.163
11 | TTCCATGACAACATTCACCAGG | -0.0986
12 | TTGATTTTTATTGTCTCTTCTG | -0.466

molecular target: KCNN2; experiment: as above; conditions: shRNA

Row | Sequence | sensor-assay potency score (higher = more potent)
13 | TTGATGAATAGCTTGCAGGAAT | -0.859
14 | ATTGATATCAACCACATCGCTC | -0.533
15 | TTCTTAATTGATGAATAGCTTG | -1.14
16 | TTACACTTCTTAATTGATGAAT | -0.837
17 | TAGCTTGCAGGAATTTTCGTTG | -0.466
18 | ATGAACAACTGTATTTCCCTGG | 0.818
19 | TAATTGATGAATAGCTTGCAGG | -0.772
20 | TACTTTTGCATGATCTATCTTT | -0.0765
21 | TTGTCGTAGCTCTCCATCTGAG | -1.04
22 | TTCTCGAAGTCTTCACTCCTTT | -0.431
23 | TTAGACACCACGATCTCGGGGG | 1.02
24 | TTAATTGATGAATAGCTTGCAG | 0.193
